Shiga toxin inh = inhibitors of Shiga toxin in Vero cells | Vero cells, Shiga toxin protein synthesis inhibition reporter | 9.2% of 290,000 active | inhibition, % at 38.7 µM | AID 2315; in the data active = inhibition mostly above about 28%, no sharp cut-off; inactive = mostly below about 43%; note: 0% is about no effect
Lassa entry inh = inhibitors of Lassa virus binding or cell entry. AID 540256. 1.2% of 300,000 active. Lassa virus pseudotype entry inhibition, cell reporter. Potency, µM (doses to about 37.9 µM), inactives show at the top dose activity change, negative = inhibition, actives largely listed as inhibitors; calls by dose curve; tested in HEK293 cells; note: potency is the fitted concentration of half-maximal effect; % is set by controls: 0 for no effect and ±100 for the full control effect; nearly all actives have a fitted effect of over 50% in size
Cycloheximide cs = affects cycloheximide protein synthesis inhibition readout, counter-screen; cell reporter, cycloheximide protein synthesis inhibition counterscreen; 12% of 300,000 active; max response, %; in the data active = max response mostly above about 13%, no sharp cut-off; inactive = mostly below about 14%; note: read at 38.3 µM for the half of the compounds with a filed dose; 0% is about no effect
MARV entry inh = blocks Marburg virus binding to or entry into cells; Marburg virus pseudotyped entry inhibition, cell reporter; 1.8% of 300,000 active; AID 540276; Potency, µM (doses to about 37.8 µM), for the others: top-dose activity change, negative = inhibition, actives largely listed as inhibitors; calls by dose curve; tested in HEK293 cells; note: potency is the fitted concentration of half-maximal effect; % is set by controls: 0 for no effect and ±100 for the full control effect
AMA1 RON2 block = AMA1-RON2 (P. falciparum) interaction inhibition. Potency, µM (doses to about 58.2 µM), for inactives: at the top dose activity change, negative = inhibition, usual class: inhibitors. AlphaScreen AMA1-biotinylated RON2 peptide binding. 0.2% of 360,000 active; active = well fitted inhibition curve with a large enough effect; inconclusive = small, poorly fitted or top-dose-only effect; inactive = no such curve, though single readings can be large or run the other way;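 note: potency is the fitted concentration of half-maximal effect; 0% = vehicle wells and -100% = peptide control; nearly all actives have a fitted effect of over 45% in size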
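AMA1 (3D7) with his tag at 25 nM final met compounds first, then biotinylated RON2 peptide at 25 nM; detection used donor plus acceptor beads, 10 µg/mL apiece, read by AlphaScreen after 30 min at room temperature.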
* marks the source's active call; other numbers are inactive results; [ ] = remark or other dose. This is one part of a sample in which hits are shown more often than they occur.

What do the screens show for `CCOC(=O)c1cn2nc(SCc3ccccc3)nc2nc1C`?
Shiga toxin inh: 52.0*; Lassa entry inh: -1.9%; Cycloheximide cs: 39.2*; MARV entry inh: -5.4%; AMA1 RON2 block: 27.7%

How did COc1ccc(CCNCc2cc3ccc(C)cc3[nH]c2=O)cc1OC do in these assays?
Shiga toxin inh: -6.1; Cycloheximide cs: -3.7; AMA1 RON2 block: 5.7%

What do the screens show for `CCCCCCNc1ccc(C(=O)OCC)cc1`?
AMA1 RON2 block: 8.6%

What do the screens show for `CCc1ccc(OCCCOc2ccc(C=O)cc2)cc1`?
Shiga toxin inh: 77.5; Lassa entry inh: 21.9%; Cycloheximide cs: 19.0*; MARV entry inh: 0.1%; AMA1 RON2 block: 58.0%

Results for O=C1c2ccccc2C(=O)C1(CO)c1ccc(OC(F)F)cc1 ?
Shiga toxin inh: 26.8*; Cycloheximide cs: 53.3*; AMA1 RON2 block: 0.0%

How did CCN1C(=O)C2(c3ccccc31)c1c(oc3ccc(F)cc3c1=O)C(=O)N2CCCOC (centres undefined) do in these assays?
Lassa entry inh: 0.3%[46.1 µM]; MARV entry inh: 14.3%[46.1 µM]

How did Cc1nn(C)c(C)c1/C=C/C(=O)c1ccccc1 do in these assays?
Shiga toxin inh: 35.6*; Lassa entry inh: 9.7%; Cycloheximide cs: 26.8*; MARV entry inh: inconclusive; AMA1 RON2 block: -6.3%

Results for Cc1ccccc1C(=O)NNC(=O)C12CC3CC(CC(C3)C1)C2 ?
Shiga toxin inh: -7.8; Lassa entry inh: 12.1%; Cycloheximide cs: -2.7; MARV entry inh: 5.9%[46.1 µM]; AMA1 RON2 block: 11.5%

Results for Cc1cc(C)c(C#N)c(SCC(=O)C2CC2)n1 ?
Shiga toxin inh: 43.2*; Cycloheximide cs: 24.0*; AMA1 RON2 block: 17.9%

How did Cc1cccc([C@@H]2[C@@H]3C(=O)N(Cc4ccccc4)C(=O)[C@@H]3[C@]3(CC(C)C)C(=O)N(c4cccc(F)c4)C(=O)N23)c1 do in these assays?
AMA1 RON2 block: -8.6%

How did COc1ccccc1Nc1ncnc2ccccc12 do in these assays?
Shiga toxin inh: 35.0; Lassa entry inh: inconclusive; Cycloheximide cs: 16.6*; MARV entry inh: -5.0%; AMA1 RON2 block: 17.8%

What do the screens show for `CNS(=O)(=O)c1cc(NC(=O)c2cccc3cccnc23)ccc1C`?
Shiga toxin inh: 22.9; Lassa entry inh: inconclusive; Cycloheximide cs: 5.5; MARV entry inh: -13.7%[46.1 µM]; AMA1 RON2 block: -8.1%

What do the screens show for `O=S(=O)(NCCc1csc2nc(-c3ccc(Cl)cc3)nn12)c1cccs1`?
Lassa entry inh: -19.2%[46.1 µM]

How did COc1ccc(N(CC(=O)NCc2ccco2)S(=O)(=O)c2ccc(C)cc2)cc1OC do in these assays?
Shiga toxin inh: 2.8; Lassa entry inh: -3.7%; Cycloheximide cs: 6.7; MARV entry inh: inconclusive; AMA1 RON2 block: 1.7%

Results for CCOC(=O)CC(=O)c1[nH]c(C)c(C(=O)OCC)c1C ?
Shiga toxin inh: 46.2; Lassa entry inh: -3.8%[46.1 µM]; Cycloheximide cs: 26.3*; MARV entry inh: -1.5%[46.1 µM]; AMA1 RON2 block: -3.2%

How did O=C(CCCN1C(=O)S/C(=C\C=C\c2ccccc2)C1=O)Nc1ccc(O)cc1 do in these assays?
Shiga toxin inh: 148.3*; Lassa entry inh: inconclusive; Cycloheximide cs: 44.4*; MARV entry inh: inconclusive; AMA1 RON2 block: -12.6%

Results for COc1ccc(NC(=O)CSc2nncn2C)cc1 ?
Shiga toxin inh: 15.9; Lassa entry inh: 10.6%; Cycloheximide cs: 25.1*; MARV entry inh: inconclusive; AMA1 RON2 block: 4.4%

How did CC1CCN(c2ccc(C(F)(F)F)cc2N)CC1 do in these assays?
Shiga toxin inh: 34.0; Lassa entry inh: 0.4%; Cycloheximide cs: 17.4*; MARV entry inh: 21.0%; AMA1 RON2 block: -4.0%

What do the screens show for `Cc1ccccc1Nc1nc(N)nc(COC(=O)c2ccc(O)cc2)n1`?
Shiga toxin inh: -4.3; Lassa entry inh: inconclusive; Cycloheximide cs: 20.4*; MARV entry inh: 24.4%; AMA1 RON2 block: 10.0%

How did COc1ccc(C(=O)CN2C(=O)c3ccccc3C2=O)c(OC)c1 do in these assays?
Shiga toxin inh: -14.8; Cycloheximide cs: 14.9*; AMA1 RON2 block: 8.3%

What do the screens show for `O=C1[C@@H]2Cc3c([nH]c4ccccc34)C(c3cccc(Br)c3)N2C(=O)CN1C1CCN(Cc2ccccc2)CC1` (some centres undefined)?
Shiga toxin inh: 17.4; Lassa entry inh: inconclusive; Cycloheximide cs: 17.9*; MARV entry inh: inconclusive; AMA1 RON2 block: -25.6%

Results for Cc1ccccc1CSCC1Nc2ccc(C(=O)NCCc3ccccc3)cc2NC1=O (centres undefined) ?
AMA1 RON2 block: 10.3%

How did N#CC1=C(N)SC(N)=C(C#N)C1c1ccnc2ccccc12 do in these assays?
Shiga toxin inh: 2.0; Lassa entry inh: -1.3%; Cycloheximide cs: -4.2; MARV entry inh: 6.5%; AMA1 RON2 block: 39.4%

Results for O=C(c1ccccc1Cl)N1N=C(c2ccc(Br)cc2)CC1c1nc2ccccc2[nH]1 (centres undefined) ?
Shiga toxin inh: 28.0; Lassa entry inh: inconclusive; Cycloheximide cs: 17.2*; MARV entry inh: inconclusive; AMA1 RON2 block: 3.1%

How did CCOc1ccc(C(=O)c2cn(CC(=O)Nc3ccc(C)c(C)c3)c3ccc(OCC)cc3c2=O)cc1 do in these assays?
Lassa entry inh: 1.4%[46.1 µM]; MARV entry inh: 1.2%[46.1 µM]

Results for CCc1ccc2cc(F)cc(F)c2n1 ?
AMA1 RON2 block: 5.7%

What do the screens show for `O=C(CN1C(=O)NC2NC(=O)NC21)NC1CCCCC1` (centres undefined)?
AMA1 RON2 block: 6.8%

Results for COc1ccc(-c2nc3ccccc3s2)cc1NC(=O)c1ccccc1F ?
Lassa entry inh: 11.7%[46.1 µM]; MARV entry inh: -25.8%[46.1 µM]

Results for c1ccc2sc(-c3ccncc3)nc2c1 ?
Shiga toxin inh: 50.8*; Lassa entry inh: 25.5%[46.1 µM]; Cycloheximide cs: 44.2*; MARV entry inh: inconclusive; AMA1 RON2 block: -10.1%

How did O=C(Nc1ccc(Cl)cc1)N(Cc1cccs1)Cc1cccs1 do in these assays?
Shiga toxin inh: 45.1*; Lassa entry inh: 3.3%; Cycloheximide cs: 14.0*; MARV entry inh: inconclusive; AMA1 RON2 block: -11.0%

What do the screens show for `Clc1cc(Cl)cc(C2=N[C@@H](Cc3ccccc3)CO2)c1`?
Shiga toxin inh: inactive; Cycloheximide cs: 5.6

Results for O=C(Nc1ccc2ccccc2n1)C1CCCCC1 ?
Shiga toxin inh: 52.8; Lassa entry inh: -13.1%[46.1 µM]; Cycloheximide cs: 72.8*; MARV entry inh: inconclusive; AMA1 RON2 block: 8.4%

Results for CC1CCCCN1C(=O)CSc1nnc(-c2ccccc2O)o1 (centres undefined) ?
Shiga toxin inh: 55.5*; Lassa entry inh: inconclusive; Cycloheximide cs: 21.2*; MARV entry inh: inconclusive; AMA1 RON2 block: inconclusive

What do the screens show for `Cc1cc(NC(=O)CN2C(=O)NC3(CCCCC3)C2=O)ccc1N1CCCC1`?
Lassa entry inh: 11.1%; MARV entry inh: -7.9%; AMA1 RON2 block: -7.9%

How did N/C(Cc1ccc([N+](=O)[O-])cc1)=N\OC(=O)c1ccc2ccccc2c1 do in these assays?
Shiga toxin inh: 130.9*; Lassa entry inh: inconclusive; Cycloheximide cs: 44.6*; MARV entry inh: inconclusive; AMA1 RON2 block: -11.8%
